Drawing on the supplement of paper PMC6555819, this text covers PBM binding z-score for 40 sequences.

One test has as its system PPARg:RXRa 30nM:10nM, anti-RXR (NR concentration 30 nM, RXRa partner concentration 10 nM). Kind of test: PBM binding z-score (relative to random genomic background probes); higher = stronger binding; sequences stand for … in GC…GCGATTGACAGCGTAGAATGAAGG
The method in brief: (§1)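 Binding z-scores take random background probes as their reference. They come from custom Agilent 4×180K protein-binding microarrays incubated 1 h with ligand-free nuclear receptor dimers, with antibodies against each partner (one per run) detecting binding. Scanned fluorescence was regression-normalized.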
Consider AAATGTAGGTTATCGGGTCATTCAGTTTGCGCAT, for which the PBM binding z-score was 4.76.
TCTTGTAGATCAACAGGAGGTAAAGAAAGATCGA displayed a PBM binding z-score of 2.4.
Sequence CCTTACGGGTCACGAGGTTATGGCACGACGAGCG displayed a PBM binding z-score of 3.46.
CCTCGGAGGACAGAAGATCAGAGCTGTCCGCTTT displayed a PBM binding z-score of -0.616.
Regarding TTACCAAGGCGAGCTGAGGTCGTTGATCCAACTC, the PBM binding z-score was -0.31.
Sequence TCTAGTAGATCAGCAGGTTAAGAAAGCTGGCCAA registered a PBM binding z-score of 2.66.
Sequence GCGACTGGGGCATCAGCAGGTTACGATAACTTAA returned a PBM binding z-score of -0.247.
CGAACTAGGTCATCCAGGACAGTAAATACATTGA registered a PBM binding z-score of 3.68.
On the same count and under the same terms, under ACTATTAGTTGAGACGAAGGCAACCGATAGGTTG stands -0.441.
Sequence TCGAGTTGGTTAGTCGGGGCATTCAGCCAACATA displayed a PBM binding z-score of 1.2.
Regarding TAGCCTAGGTCATTCAGGGGCCTGTATAGAAAGC, the PBM binding z-score is 0.363.
On to TAGCCAAGGTCATGGGCCAGTATACCACGCGAAC, for which the PBM binding z-score was 2.19.
Turning to TCTAGTTGGGCACGGAGGTCACACACGACGGGTA, the PBM binding z-score stood at 2.73.
In turn, ATCTCTAGGTAAAGTACAGTGAAAGATCGATAGA came in with a PBM binding z-score of 0.832.
For GTACCAAGATGAATAGGTCGTTGATGAGTAGGCG, the PBM binding z-score was -0.282.
In turn, CGAACTAGGTCCGAACAGGACAGTGAAGGATGAT showed a PBM binding z-score of -0.414.
Take CTCGAAAGGTCGTTCTCAGGTGAGTATACCAAAC: the PBM binding z-score was determined as 0.949.
As to CAAACTAAGTCAAGGTCAAAGTCGGTTTGTGCCA, the PBM binding z-score was 1.62.
In the case of GTTGCTAGGTCAGGTTGGTCAGCTAACGGGTACG, the PBM binding z-score is -0.115.
In turn, CCAACGAGGGCATGAGTTGATAGCAAATGCCGAT yielded a PBM binding z-score of -0.155.
For the sequence TCTTGTAGATCGGCAGGTTAAGAAAGCTGGCCAA, the PBM binding z-score came to 2.42.
The sequence TCGAGTAGGTTAGGGGCATTCAAAATGGCGTCGA returned a PBM binding z-score of 1.27.
Still for that read-out and setting: under TAGCCTAGGTCATTCAGGGGCCAGTCTAGAAAGC stands -0.0756.
TCTCCTAGGTCAGTTGGTCAGCTAACGAGCTGCC: the PBM binding z-score turned out to be 2.9.
ATCGAAAGGTCGTGAGGTGAGTGTACAGAAAGGC yielded a PBM binding z-score of 1.35.
The same measure, in the same setting: the result for CGTCAAAGTTCAAGGTAACGGAACAGAAAGCAGC reads 2.47.
Consider ACTATTAGTTGAGACGAGGGCAAACGATAGGTTG, for which the PBM binding z-score amounted to 0.117.
With TCGAGTAGGTTAGGGGCTTTCAGAATGGCGTCGA, the PBM binding z-score is 0.813.
Regarding CGAGCTAGGTCAAGGACAGTGAATCTCCGCACGC, the PBM binding z-score came to 0.109.
ATCTCTAGGTAAGAAGTTCAGTGAAAGAGAGGAC: the PBM binding z-score was determined as 0.954.
The sequence TTACCAAGGGGAGCTGAGGTCGTTGATCCAACTC came in with a PBM binding z-score of 0.187.
Take ACAGACAGTTGAGTGAAGGTAACTCAGCTGGACG: the PBM binding z-score was -0.0499.
The sequence TCTCGGAGGACACGTAAGGTCAGAGCTCGACATC returned a PBM binding z-score of 1.78.
On to ATCTCTAGGTAACAAGTTAAGTGAAAGAGAGGAC, for which the PBM binding z-score was found to be 1.59.
CTCGAAAAGTCGTGCTCAGGTGAGTATACCAAAC returned a PBM binding z-score of -0.421.
With TGAATGAGGTTATAAGCTCAGGGAACGTTGCAAA, the PBM binding z-score turned out to be 0.7.
AGAATGAGGTTATAAAGATCAGGGAATTGCGGTC showed a PBM binding z-score of 0.752.
Sequence CAAACTAGGTCACCGGAAGGTCAACGTCCGCATG yielded a PBM binding z-score of 5.72.
Turning to ATAGGTAGGTTAGCTGGGGTCATTCAGACTAGGC, the PBM binding z-score was found to be 1.45.
With TCTATTAGTTGACTAGGGCAACCGAAACAGCGGA, the PBM binding z-score came to 3.68.

The test system of another test is PPARg:RXRa 90nM:30nM, anti-RXR (NR concentration 90 nM, RXRa partner concentration 30 nM). Described as above. The method, boiled down:
as §1
In the case of AAATGTAGGTTATCGGGTCATTCAGTTTGCGCAT, the PBM binding z-score turned out to be 6.15.
TCTTGTAGATCAACAGGAGGTAAAGAAAGATCGA displayed a PBM binding z-score of 1.96.
Sequence CCTTACGGGTCACGAGGTTATGGCACGACGAGCG yielded a PBM binding z-score of 5.31.
The sequence CCTCGGAGGACAGAAGATCAGAGCTGTCCGCTTT returned a PBM binding z-score of -0.38.
Turning to TTACCAAGGCGAGCTGAGGTCGTTGATCCAACTC, the PBM binding z-score was determined as 0.219.
Regarding TCTAGTAGATCAGCAGGTTAAGAAAGCTGGCCAA, the PBM binding z-score came out at 2.06.
The sequence GCGACTGGGGCATCAGCAGGTTACGATAACTTAA registered a PBM binding z-score of 0.263.
Still for that read-out and setting: the result for CGAACTAGGTCATCCAGGACAGTAAATACATTGA reads 5.68.
The same measure, in the same setting: under ACTATTAGTTGAGACGAAGGCAACCGATAGGTTG stands -0.372; under TCGAGTTGGTTAGTCGGGGCATTCAGCCAACATA, 0.81.
On the same count and under the same terms, the result for TAGCCTAGGTCATTCAGGGGCCTGTATAGAAAGC reads 1.19; that for TAGCCAAGGTCATGGGCCAGTATACCACGCGAAC, 4.55; that for TCTAGTTGGGCACGGAGGTCACACACGACGGGTA, 2.96.
On to ATCTCTAGGTAAAGTACAGTGAAAGATCGATAGA, for which the PBM binding z-score came out at 0.623.
Same read-out and setting: the result for GTACCAAGATGAATAGGTCGTTGATGAGTAGGCG reads -0.197; that for CGAACTAGGTCCGAACAGGACAGTGAAGGATGAT, -0.784; that for CTCGAAAGGTCGTTCTCAGGTGAGTATACCAAAC, 2.29.
In the case of CAAACTAAGTCAAGGTCAAAGTCGGTTTGTGCCA, the PBM binding z-score turned out to be 2.78.
On to GTTGCTAGGTCAGGTTGGTCAGCTAACGGGTACG, for which the PBM binding z-score came to 0.452.
CCAACGAGGGCATGAGTTGATAGCAAATGCCGAT gave a PBM binding z-score of 0.242.
As to TCTTGTAGATCGGCAGGTTAAGAAAGCTGGCCAA, the PBM binding z-score stood at 2.02.
For the sequence TCGAGTAGGTTAGGGGCATTCAAAATGGCGTCGA, the PBM binding z-score was 1.69.
Still for that read-out and setting: under TAGCCTAGGTCATTCAGGGGCCAGTCTAGAAAGC stands 1.15; under TCTCCTAGGTCAGTTGGTCAGCTAACGAGCTGCC, 2.75; under ATCGAAAGGTCGTGAGGTGAGTGTACAGAAAGGC, 3.32.
The sequence CGTCAAAGTTCAAGGTAACGGAACAGAAAGCAGC gave a PBM binding z-score of 4.21.
In turn, ACTATTAGTTGAGACGAGGGCAAACGATAGGTTG came in with a PBM binding z-score of 0.161.
Take TCGAGTAGGTTAGGGGCTTTCAGAATGGCGTCGA: the PBM binding z-score is 1.15.
In the case of CGAGCTAGGTCAAGGACAGTGAATCTCCGCACGC, the PBM binding z-score was 1.07.
For ATCTCTAGGTAAGAAGTTCAGTGAAAGAGAGGAC, the PBM binding z-score is 1.86.
On the same count and under the same terms, the result for TTACCAAGGGGAGCTGAGGTCGTTGATCCAACTC reads -0.00393.
Sequence ACAGACAGTTGAGTGAAGGTAACTCAGCTGGACG gave a PBM binding z-score of -0.284.
In turn, TCTCGGAGGACACGTAAGGTCAGAGCTCGACATC showed a PBM binding z-score of 1.58.
Still for that read-out and setting: under ATCTCTAGGTAACAAGTTAAGTGAAAGAGAGGAC stands 2.7; under CTCGAAAAGTCGTGCTCAGGTGAGTATACCAAAC, -0.205; under TGAATGAGGTTATAAGCTCAGGGAACGTTGCAAA, 1.54.
The sequence AGAATGAGGTTATAAAGATCAGGGAATTGCGGTC yielded a PBM binding z-score of 1.52.
CAAACTAGGTCACCGGAAGGTCAACGTCCGCATG displayed a PBM binding z-score of 7.83.
In turn, ATAGGTAGGTTAGCTGGGGTCATTCAGACTAGGC showed a PBM binding z-score of 2.69.
Sequence TCTATTAGTTGACTAGGGCAACCGAAACAGCGGA gave a PBM binding z-score of 3.07.
